esBAF inh – inhibitors of esBAF chromatin remodeling in mouse ES cells | Bmi1-luciferase knock-in reporter, 24 h; 100% = twice the neutral-well signal | reporter increase, % at 12.5 µM | hit rate 2% among 350,000 | AID 602393; in the data active = activation above about 40%; inconclusive = no clear call, values can overlap the other calls;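 also: 0% = median of the plate's neutral control wells and 100% = double that signal; a rise in the Bmi1 reporter signal indicates esBAF inhibition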
EWS-Fli block – EWS/Fli transcriptional activity inhibition | inhibition, % at 12.6 µM | hit rate 0.67% among 350,000 | A673 NR0B1-luciferase reporter, viability-normalised | AID 651661;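 active = mean inhibition of at least 50% after viability correction, with every replicate also passing that limit; inconclusive = mean reaches 50% but only one of two replicates passes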;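 also: firefly luciferase signal divided by Alamar Blue viability fluorescence both relative to DMSO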
MITF TRPM1 inh – MITF TRPM1 promoter inhibition in SK-MEL-5 cells; SK-MEL-5 TRPM1 promoter luciferase, 24 h; inhibition, % at 12.5 µM; hit rate 0.83% among 330,000; AID 488899;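 active = mean inhibition across replicates of 60% or more, whatever share of single replicates reaches that level; inconclusive = some that reach 60%, reason not given; inactive = mean inhibition across replicates below 60%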
Wnt act – activators of Wnt/beta-catenin signaling; Wnt/beta-catenin reporter cell assay, activator, plate reader; activation, % at 9.35 µM; hit rate 1.2% among 300,000; AID 743398; in the data active = activation above about 30%, passing the limit was not always enough; inconclusive = no clear call, values can overlap the other calls;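 also: 0% = neutral control wells and 100% = positive control wells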
MITF TRPM1 HTS – increases MITF-driven TRPM1 promoter luciferase signal; AID 588334; activation, % at 12.5 µM; SK-MEL-5 TRPM1-promoter luciferase, 24 h; % of positive control, neutral wells = 0; hit rate 0.75% among 300,000;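 active = mean activation of at least 80% with every replicate also reaching 80%; inconclusive = mean reaches 80% but some replicate falls short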;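 also: 0% = neutral control wells and 100% = parthenolide positive control wells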
PAX8 inh HTS – inhibitors of PAX8 transcriptional activity in RMG-I cells. inhibition, % at 12.6 µM. hit rate 1.2% among 360,000. RMG-I TPO-luciferase reporter, SteadyGlo, 24 h. AID 652154;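 active = mean replicate inhibition at least 60% with every replicate also reaching 60%; inconclusive = only one of the two criteria is met; inactive = mean below 60% and not all replicates reaching 60%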;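 also: luciferase light reporting Pax8 driven TPO promoter activity; plate controls were median of neutral control wells for no effect and mitoxantrone controls for full effect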
The depositor's hits bear a star; ? = inconclusive; . = not tested or not shown; ! = not confirmed by another sample. Shown are actives, neighbours in structure and some others; about 4% of the full set was active somewhere.

SMILES | esBAF inh | EWS-Fli block | MITF TRPM1 inh | Wnt act | MITF TRPM1 HTS | PAX8 inh HTS
Cc1ccc(S(=O)(=O)N[C@H]2CC[C@H](CC(=O)N3CCc4ccccc4C3)O[C@@H]2CO)cc1 | -5 | 3 | . | . | . | 5
O=c1c2c3c(sc2nc(N2CCNCC2)n1CCc1ccccc1)CCCCC3 | . | 19 | 69* | -2 | . | 10
FC(F)(F)c1nnc2c(Sc3ccc(Cl)cc3)nc3ccccc3n12 | . | . | 78* | -3 | . | 88*
O=C(COc1ccc(Cl)cc1[N+](=O)[O-])NC1CCCCC1 | 101* | -101 | -55 | 0 | 62 | -169
COc1ccc(CN(C)C[C@@H]2Oc3ccc(NC(=O)Cn4cnnn4)cc3C(=O)N([C@H](C)CO)C[C@H]2C)cc1 | 1 | . | . | . | . | -9
Oc1ccccc1CNc1ccc2c(c1)OCCO2 | -41 | -50 | -24 | 7 | 26 | -30
O=Nc1c2cc(-c3ccccc3)[nH]nc-2c2ccccc12 | -41 | 63* | 27 | 1 | -25 | -86
Cc1nn(-c2cccc(C(F)(F)F)c2)c(Cl)c1/C=N/Nc1cccc(C(=O)O)c1 | . | -2 | 13 | 10 | -13 | -60
CN(C)c1ccc(C=C2C=Cc3ccccc32)cc1 | -11 | 22 | -35 | 0 | 35 | -140
CCCCC12CN3CCN(CC(C3)/C1=N\NC(=O)c1ccccc1N)C2 | . | . | -9 | 35* | 4 | -53
CCOc1cc(C(c2c(C)[nH][nH]c2=O)c2c(C)[nH][nH]c2=O)ccc1OCc1ccc([N+](=O)[O-])cc1 | 2 | . | 10 | . | -10 | .
O=[N+]([O-])c1ccc(N/N=C/c2sc(N3CCOCC3)nc2-c2ccccc2)c(S(=O)(=O)Nc2ccc(Cl)cc2)c1 | . | 38 | 72* | 3 | -71 | 102*
O=C(C[C@@H]1CC[C@H]2[C@@H](COC[C@@H](O)CN2C(=O)Nc2ccc3c(c2)OCO3)O1)N1CCN(c2ccccc2)CC1 | -10 | . | . | . | . | .
C[C@@H]1CN([C@H](C)CO)C(=O)Cc2cc(NC(=O)Nc3cccc4ccccc34)ccc2O[C@@H]1CN(C)S(=O)(=O)c1ccc(Cl)cc1 | . | 13 | . | . | . | 11
CCNC(=O)Nc1ccc2c(c1)C(=O)N(C)[C@H]1CC[C@@H](CC(=O)NCC3CCCCC3)O[C@@H]1CO2 | 1 | -5 | . | . | . | 6
Cc1cccc(-c2cc3nc4c(c(N5CCC6(CC5)OCCO6)n3n2)CCCC4)c1 | 78* | -40 | -84 | 9 | 91* | .
COc1cc2sc3ccc(-c4ccc5[nH]ccc5c4)cc3c(=O)c2cc1OC | 51* | -173 | -129 | 12 | 130* | 24
O=C(Nc1ccc(-c2ccc(N3CCCCC3)nn2)cc1)c1ccco1 | 60* | -68 | -110 | 22 | 99* | -33
COc1ccccc1NC(=S)NC(=O)/C=C/c1ccco1 | . | . | -2 | -4 | 2 | 34
CCCCOc1ncnc2c1[nH]c1ccc(C)cc12 | . | -38 | . | 43* | . | -120
O=C(c1cnccn1)N1CC2(C1)[C@@H](c1ccccc1)[C@@H](CO)N2C(=O)c1ccccc1 | . | -1 | . | . | . | -8
Cc1nc(NC(=O)c2ccccc2)sc1C | 6 | -27 | -48 | 4 | . | -57
Cc1ccc(-c2ccc(C3[C@@H]4CN(C(=O)Nc5ccc(C(F)(F)F)cc5)C[C@H]3N4)cc2)cc1 (some centres undefined) | . | -11 | . | . | . | 91*!
Cc1ccc(CNc2cccnc2)cc1 | 58* | -30 | -42 | 0 | 47 | -71
Cc1cccc(NC(=O)CNC(=O)COc2ccc(C(=O)c3ccc(F)cc3)cc2)c1C | . | . | 14 | 42* | -15 | 18
SMILES | esBAF inh | EWS-Fli block | MITF TRPM1 inh | Wnt act | MITF TRPM1 HTS | PAX8 inh HTS
O=C(NC1=NCCS1)c1ccc(Cl)cc1 | 44* | -117 | -46 | 21 | . | -178
Cc1cc(C(=O)N/N=C/c2ccc([N+](=O)[O-])cc2)c2ccccc2n1 | -1 | 51* | 30 | -12 | -27 | 21
Cc1noc(C)c1S(=O)(=O)Nc1ccc2c(c1)C(=O)N([C@@H](C)CO)C[C@H](C)[C@H](CN(C)C(=O)CCCN(C)C)OCCCC[C@H](C)O2 | -3 | -4 | . | . | . | 8
Cc1ccccc1-c1nc2sc3c(c2c(=O)o1)CCC3 | 8 | . | -60 | 0 | 65 | .
COc1ccccc1-c1cc(C(F)(F)F)nc(S(=O)(=O)CCCC(=O)NC(C)C)n1 | . | . | 86* | . | -85 | .
C[C@H]1CN([C@@H](C)CO)S(=O)(=O)c2ccc(C#CC3(O)CCCC3)cc2O[C@@H]1CN(C)C(=O)Nc1ccccc1 | 6 | 17 | . | . | . | .
Cc1cnc(C(=O)OCC(=O)Nc2ccc(OCc3ccccc3)cc2)cn1 | ? | -83 | -91 | 32* | 96* | -134
Clc1ccc(Cn2ncc3c(N4CCN(c5ccccc5)CC4)ncnc32)cc1 | -6 | 9 | . | -2 | . | 102*
CCCCn1cnc2c(SCc3ccccc3F)nc(N)nc21 | 50* | -39 | -35 | 18 | 33 | -81
C[C@H](CO)N1C[C@H](C)[C@H](CN(C)C(=O)C2CC2)Oc2ncc(C3=CCCC3)cc2C1=O | . | -12 | . | . | . | .
COc1cccc(NC(=O)N2C[C@H](O)COC[C@H]3O[C@H](CC(=O)NC4CCCC4)CC[C@@H]32)c1 | 1 | -9 | . | . | . | -12
CC1CCCC(C)N1C(=O)CSc1nnc(-c2cccs2)o1 (centres undefined) | 46* | . | -59 | . | 54 | .
CCC(=O)N1[C@H](CN(C)C(C)=O)[C@@H](c2ccc(-c3ccccc3)cc2)[C@@H]1CO | -3 | 3 | . | . | . | -12
CNC[C@@H]1OCCCC[C@H](C)Oc2ccc(N(C)C)cc2C(=O)N([C@@H](C)CO)C[C@@H]1C | -3 | 2 | . | . | . | -1
O=C(Nc1nccs1)c1sc2cc(Cl)ccc2c1Cl | 57* | . | -29 | 76* | . | .
C=CCc1ccccc1OCC(=O)O | . | 0 | 9 | 34* | -11 | -116
COc1ccc2c(c1)C(=NNc1ccc(C(=O)O)cc1)c1cc(OC)ccc1-2 | 8 | -4 | -11 | 7 | 12 | 3
C[C@@H](NC(=O)C[C@H]1C=C[C@@H](NC(=O)CN2CCOCC2)[C@H](CO)O1)c1ccccc1 | -1 | -7 | . | . | . | 0
C=Cc1ncc(OC)c2c1[nH]c1ccccc12 | -13 | . | 82* | . | -82 | .
Brc1ccc(-c2csc(NNC3=NCCCCC3)n2)cc1 | 21 | . | 4 | . | -3 | -16
C[C@H](CO)N1C[C@H](C)[C@H](CN(C)C(=O)Nc2ccc3c(c2)OCO3)Oc2ncc(-c3cncnc3)cc2C1=O | -2 | 3 | . | . | . | .
COc1ccc(S(=O)(=O)Nc2ccc3c(c2)C(=O)N([C@H](C)CO)C[C@@H](C)[C@H](CN(C)CC2CCCCC2)OCCCC[C@@H](C)O3)cc1 | 1 | 5 | . | . | . | 19
O=C(C[C@H]1CC[C@H]2[C@@H](COC[C@H](O)CN2Cc2ccc(Oc3ccccc3)cc2)O1)N1CCN(c2ccccc2)CC1 | 0 | 19 | . | . | . | 45
O=C(Nc1cccnc1N1CCOCC1)c1ccco1 | . | . | -2 | 41* | 1 | -15
CC1C/C(=C/c2ccncc2)C(=O)/C(=C/c2ccncc2)C1 (centres undefined) | -14 | 78* | 106* | -21 | -105 | 85*

Bioassay records from PubChem.
